Pf Dd2 inh: inhibitors of Plasmodium falciparum Dd2 growth; actives 2.3% (n = 94,000); P. falciparum Dd2 growth, SYBR Green, 72 h; active compounds read low; activity change, % at 10 µM; in the data active means activity change below about -80%; inconclusive means no clear call, values can overlap the other calls
T cruzi growth-1: blocks T. cruzi growth in NIH3T3 culture | T. cruzi beta-gal in NIH3T3, GalScreen luminescence, 90 h | inhibition, % at 8.34 µM | actives 5.9% (n = 77,000);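 active means mean inhibition above about 93%, with at least 55% of replicates each passing it, limit read from the data, passing the limit was not always enough; inconclusive means only one of those two conditions holds; inactive means neither condition holds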
C diff growth: blocks growth of Clostridium difficile | growth activity, negative = inhibition, % at 16 µg/mL (by protocol) | Clostridium difficile clinical isolate growth, OD600, 24 h; active compounds read low | actives 0.25% (n = 86,000);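 active means mean growth activity at or below -80% and every replicate also at or below -80%; inconclusive means mean at or below -80% but some replicate above -80%; inactive means mean growth activity above -80%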
T cruzi growth-2: blocks T. cruzi growth in NIH3T3 host cells. shares compounds with T cruzi growth-1. AID 651739. T. cruzi beta-gal in NIH3T3, GalScreen luminescence, 90 h. actives 72% (n = 5,600). inhibition, % at 8.35 µM;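 active means mean replicate inhibition above about 95% and at least 55% of replicates individually reaching it, limit read from the data; inconclusive means only one of the two criteria is met; inactive means neither criterion is met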
T cruzi growth-3: inhibitors of T. cruzi proliferation. inhibition, % at 2.09 µM. actives 21% (n = 5,600). AID 651740. T. cruzi beta-gal in NIH3T3, GalScreen luminescence, 90 h. shares compounds with T cruzi growth-1;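 active means mean inhibition above about 95%, with at least 55% of replicates also reaching it, limit read from the data; inconclusive means meets just one of the two conditions; inactive means meets neither condition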
3T3 cytotox: cytotoxicity in mouse NIH/3T3 fibroblasts; shares compounds with T cruzi growth-1; NIH/3T3 viability, CellTiter-Glo ATP luminescence, 90 h; cytotoxicity (signal decrease), % at 8.35 µM; actives 14% (n = 5,600);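 active means mean signal decrease across replicates above about 35% based on untreated-well scatter, with enough replicates individually passing, limit read from the data; inconclusive means no rule stated though some were filed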
3T3 cytotox 2: NIH/3T3 (mouse) viability loss | shares compounds with T cruzi growth-1 | NIH/3T3 viability, CellTiter-Glo ATP luminescence, 90 h | inhibition, % at 24.9 µM | actives 56% (n = 5,600) | AID 651744;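 active means mean loss of cell viability signal at or above a set limit, and enough replicates individually reaching it; inconclusive means meets only the mean limit or only the replicate share; inactive means meets neither condition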
A number is an active result; - = inactive; ? = inconclusive; . = no result given. Only some compounds are listed: those with a hit (about 6.8% of all), similar ones and a draw of the others.

SMILES	Pf Dd2 inh	T cruzi growth-1	C diff growth	T cruzi growth-2	T cruzi growth-3	3T3 cytotox	3T3 cytotox 2
COc1cccc(-c2ccc3c(c2)[C@@H]2[C@@H](CCN2C(=O)C2CCC2)[C@H](CO)N3)c1	-	-	-	.	.	.	.
N#C[C@@H]1N[C@@H](CO)[C@H]1c1ccc(C#Cc2ccc(F)cc2)cc1	-	?	-	-	-	-	-
COc1ccc(NC(=O)Nc2ccc3c(c2)CC(=O)N([C@H](C)CO)C[C@@H](C)[C@H](CN(C)CC2CCCCC2)O3)cc1	-	101	-	96	-	-	106
CN(C)C(=O)c1cccc(-c2ccc([C@H]3[C@@H](C#N)N(C(=O)C4CCCCC4)[C@H]3CO)cc2)c1	-	-	-	.	.	.	.
C[C@H]1CCCCO[C@@H](CN(C)C(=O)Nc2ccc(C(F)(F)F)cc2)[C@@H](C)CN([C@@H](C)CO)C(=O)c2cc(NC(=O)C3CCCCC3)ccc2O1	-82.9	96.5	-	103.5	104.9	-	-
C[C@@H]1CCCCO[C@@H](CN(C)CC2CCCCC2)[C@@H](C)CN([C@@H](C)CO)C(=O)c2cc(NS(C)(=O)=O)ccc2O1	-	104	-	-	-	-	-
CO[C@@H]1CN(C)C(=O)c2ccc(NC(=O)C3CCCC3)cc2OC[C@@H](C)N(C(C)=O)C[C@@H]1C	-	.	-	.	.	.	.
COc1cccc(C#Cc2cnc3c(c2)C(=O)N([C@H](C)CO)C[C@@H](C)[C@H](CN(C)C)O3)c1	-	102	-	102	-	-	105
COc1cccc(NC(=O)N2CC(=O)N3[C@H](CO)[C@H](c4ccc(C#CC5CCCCC5)cc4)[C@H]3C2)c1	-	.	-	.	.	.	.
COc1ccc(S(=O)(=O)N(C)C[C@H]2Oc3c(NC(=O)Nc4ccccc4)cccc3C(=O)N([C@H](C)CO)C[C@H]2C)cc1	-	-	.	.	.	.	.
COCC(=O)Nc1ccc2c(c1)C(=O)N(C)[C@@H]1CC[C@@H](CC(=O)OC)O[C@@H]1CO2	-	-	-	.	.	.	.
COc1ccc(C#Cc2ccc3c(c2)[C@@H]2[C@@H](CCN2S(=O)(=O)c2ccccc2F)[C@@H](CO)N3C)cc1	-	-	-	.	.	.	.
O=C(C[C@H]1C=C[C@@H](NC(=O)C2CCC2)[C@H](CO)O1)NCC1CC1	-	-	-	.	.	.	.
C[C@H]1CN([C@@H](C)CO)C(=O)Cc2cc(NS(C)(=O)=O)ccc2O[C@@H]1CN(C)Cc1ccc(Cl)c(Cl)c1	-	-	-	.	.	.	.
C[C@@H]1CN([C@H](C)CO)C(=O)c2cccc(NC(=O)Nc3ccc(F)cc3)c2O[C@H]1CN(C)Cc1ccc(C(=O)Nc2ccccc2N)cc1	-	.	-	.	.	.	.
C[C@@H]1CN([C@@H](C)CO)C(=O)c2cc(NC(=O)Nc3ccccc3)ccc2O[C@@H](C)CCCCO[C@@H]1CN(C)CC1CCCCC1	-	?	-	101	-	-	104
COc1ccc2c3c([nH]c2c1)[C@H](CO)N(Cc1ccc(Cl)cc1)CC31CN(S(C)(=O)=O)C1	-	.	-	.	.	.	.
Cc1noc(C)c1S(=O)(=O)Nc1ccc2c(c1)C(=O)N([C@@H](C)CO)C[C@@H](C)[C@H](CN(C)Cc1ccc(C(=O)O)cc1)OCCCC[C@@H](C)O2	-	-	-	.	.	.	.
CN(C)C(=O)c1cccc(-c2ccc([C@@H]3[C@H](C#N)N(C(=O)C4CCC4)[C@H]3CO)cc2)c1	-	100.0	-	-	-	-	-
COc1ccc(S(=O)(=O)N(C)C[C@H]2Oc3ccc(NC(=O)Cn4cnnn4)cc3C(=O)N([C@@H](C)CO)C[C@@H]2C)cc1	-	99.7	-	-	-	-	-
O=C(Nc1ccccc1)N1CCCCN2[C@@H](CO)[C@H](c3ccc(C#CC4CC4)cc3)[C@@H]2C1	-	108	-	-	-	?	103
COCC(=O)N(C)C[C@@H]1Oc2cc(-c3cccnc3)ccc2S(=O)(=O)N([C@H](C)CO)C[C@@H]1C	-	-	-	.	.	.	.
COc1ccc(NC(=O)N(C)C[C@@H]2OCCCC[C@@H](C)Oc3ccc(NC(=O)Nc4c(C)noc4C)cc3C(=O)N([C@H](C)CO)C[C@@H]2C)cc1	-	-	-	.	.	.	.
CCCC#Cc1ccc([C@H]2[C@@H](CO)N3CCCCN(Cc4ccncc4)C[C@H]23)cc1	-	-	-	.	.	.	.
O=C(C[C@@H]1CC[C@@H]2[C@H](COC[C@H](O)CN2C(=O)Nc2ccccc2)O1)NCc1ccncn1	.	-	-	.	.	.	.
SMILES	Pf Dd2 inh	T cruzi growth-1	C diff growth	T cruzi growth-2	T cruzi growth-3	3T3 cytotox	3T3 cytotox 2
Cc1ccc(S(=O)(=O)Nc2ccc3c(c2)C(=O)N([C@@H](C)CO)C[C@@H](C)[C@@H](CN(C)C(=O)Nc2ccc(F)cc2)OCCCC[C@@H](C)O3)cc1	-	105	.	104	-	-	-
C[C@H](C(=O)N(C)C[C@@H]1OCc2ccccc2-c2c(n(C)c3ccccc23)C(=O)N([C@@H](C)CO)C[C@H]1C)c1ccccc1	-	.	-	.	.	.	.
CCCC#Cc1ccc2c(c1)O[C@H](CN(C)C(=O)C1CCC1)[C@@H](C)CN([C@@H](C)CO)S2(=O)=O	-	107.9	-	101.6	-	-	39.0
C[C@H](CO)N1C[C@H](C)[C@H](CN(C)S(=O)(=O)c2ccc(F)cc2)Oc2ccc(NC(=O)Cc3cn(C)c4ccccc34)cc2C1=O	-	-	-	.	.	.	.
O=C(Nc1ccccc1)N1CCCCN2[C@H](CO)[C@@H](c3ccc(C#CC4CC4)cc3)[C@H]2C1	-	-	-	.	.	.	.
C[C@@H]1CN([C@@H](C)CO)C(=O)c2cc(-c3ccc(C#N)cc3)cnc2O[C@H]1CN(C)C(=O)Nc1ccccc1	-	-	-	.	.	.	.
COc1ccccc1-c1cnc2c(c1)C(=O)N([C@H](C)CO)C[C@H](C)[C@@H](CN(C)C(=O)c1ccccc1)O2	-	-	-	.	.	.	.
CC(C)CC#Cc1cnc2c(c1)C(=O)N([C@@H](C)CO)C[C@@H](C)[C@H](CN(C)Cc1ccccc1F)O2	-	119.5	-	108.0	-	-	103.1
C[C@@H]1CN([C@@H](C)CO)S(=O)(=O)c2ccc(C#CC3CC3)cc2O[C@@H]1CN(C)CC1CCOCC1	-	-	-	.	.	.	.
CC(=O)N[C@H]1CC[C@@H](CC(=O)NCc2ccc(Cl)cc2)O[C@H]1CO	-	-	-	.	.	.	.
C[C@@H]1CN([C@@H](C)CO)C(=O)c2cc(NS(=O)(=O)c3ccc(Cl)cc3)ccc2O[C@@H](C)CCCCO[C@@H]1CN(C)C(=O)Nc1ccc2c(c1)OCO2	-	-	-	.	.	.	.
CCCNC(=O)N1[C@H](CO)[C@H](c2ccc(-c3ccccc3)cc2)[C@@H]1CNC(C)=O	-	-	-	.	.	.	.
COc1ccc(S(=O)(=O)N[C@@H]2CC[C@@H](CCNC(=O)Cc3ccccn3)O[C@@H]2CO)cc1	-	-	.	.	.	.	.
C[C@H](CO)N1C[C@H](C)[C@H](CN(C)C(=O)Nc2ccc(C(F)(F)F)cc2)Oc2c(NC(=O)Nc3cccc4ccccc34)cccc2C1=O	-	-	-	.	.	.	.
CO[C@H]1CN(C)C(=O)c2cc(NC(=O)C3CC3)ccc2OC[C@H](C)N(C(=O)Cc2ccccn2)C[C@@H]1C	-	-	-	.	.	.	.
C[C@@H]1CCCCO[C@@H](CN(C)C(=O)Nc2ccc(C(F)(F)F)cc2)[C@@H](C)CN([C@H](C)CO)C(=O)c2cc(NC(=O)C3CCCCC3)ccc2O1	-	101.4	-	106.8	-	-	-
